Source: PubChem (Sanford-Burnham Center for Chemical Genomics)
PfGluPho inh – PfG6PD (Plasmodium falciparum) enzyme inhibition; AID 504690; inhibition, % at 20 µM; PfGluPho enzyme, NADPH resazurin-diaphorase fluorescence; 350,000 compounds, 0.78% hits;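 active = inhibition reaching at least a set limit at 20 µM in the primary screen, cut at about 59% in these data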
A3A deaminase – blocks human APOBEC3A ssDNA deamination. recombinant A3A, FAM/TAMRA ssDNA deamination fluorescence. inhibition, % at 20 µM. 330,000 compounds, 0.41% hits. AID 493011. P31941;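 active = at least 40% inhibition at 20 µM here, with at most 30% in a related deaminase screen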
Neddylation inh – blocks human cullin neddylation; P61081+Q13564; TR-FRET cullin neddylation, biochemical; inhibition, % at 25 µM; 360,000 compounds, 0.58% hits; AID 651699; in the data active = inhibition above about 36%
GC-B act – GC-B (human) receptor activation; 370,000 compounds, 0.11% hits; activation, % at 10 µM; P20594; HEK293-GC-B cells, CNP EC30, cGMP TR-FRET; 0% at EC30 CNP, 100% saturating CNP;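 active = activation at 10 µM reaching about 35% in either raw or pattern-adjusted values, limit read from the data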
NPR1 activator – GC-A (human) enzyme activation. P16066. HEK293 GC-A cells, cGMP TR-FRET, EC30 ANP; 0% at EC30 ANP, 100% saturating ANP. activation, % at 10 µM. 370,000 compounds, 0.14% hits. AID 1671463; in the data active = activation above about 40%
APOBEC3G inh – inhibitors of human APOBEC3G DNA deaminase | recombinant A3G, ssDNA deamination FAM/TAMRA fluorescence | 330,000 compounds, 0.28% hits | inhibition, % at 20 µM;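 active = inhibition of at least 40% at 20 µM, with no more than 30% in the related APOBEC3A deaminase screen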
A3G conf – confirmation of human APOBEC3G DNA deaminase inhibitors | shares compounds with APOBEC3G inh | recombinant A3G ssDNA deaminase, UDG/FAM-TAMRA fluorescence | inhibition, % at 20 µM | 890 compounds, 72% hits | AID 493152;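 active = inhibition reaching a set limit in any replicate at 20 µM, the limit being 80% of the first screen's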
UDG A3G counter – inhibits E. coli UDG, flagging false APOBEC3G inhibitors. shares compounds with APOBEC3G inh. UDG counterscreen, FAM/TAMRA oligo fluorescence. inhibition, % at 20 µM. 710 tested, under 10 active;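 active = compounds giving 40% or more inhibition at 20 µM in any one of the three replicates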;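 also: inhibitors lower the FAM signal released by uracil excision and alkaline cleavage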
A number is an active result; i = inactive; nt = not tested or not shown. Only some compounds are listed: those with a hit (about 2% of all), similar ones and a draw of the others.

SMILES	PfGluPho inh	A3A deaminase	Neddylation inh	GC-B act	NPR1 activator	APOBEC3G inh	A3G conf	UDG A3G counter
CCOC(=O)c1ccc(NC(=O)CC2Sc3ncnn3C2=O)cc1 (configuration not stated)	i	i	i	i	i	42	50	i
CCCS(=O)(=O)c1c(S(=O)(=O)CCC)c2c(C(N)=O)cccn2c1C(=O)c1ccc(F)cc1	i	i	i	i	i	i	nt	nt
CCCCN(C)C(=O)CCC(=O)Nc1ccc2nc(N3CCOCC3)cc(C)c2c1	i	i	nt	i	i	i	nt	nt
Cc1ccc(-c2n[nH]c3c2C(c2ccccc2)N(c2ccc(C(=O)O)cc2)C3=O)cc1 (configuration not stated)	i	i	i	i	i	74	i	i
S=c1[nH]nc(-c2cccnc2)n1/N=C/C=C/c1ccccc1	i	i	i	i	i	42	75	i
COc1ccc(N2C(=O)CC(Sc3n[nH]c(-c4ccccc4)n3)C2=O)cc1 (configuration not stated)	i	i	i	i	i	53	62	i
CN1CCc2c(sc3c2C(=O)NC(c2ccco2)N3)C1 (configuration not stated)	i	i	i	i	i	i	nt	nt
C=C(C)C(=O)Nc1cccc(C2=NOC3(C2)C[C@@H](C(N)=O)N(C(=O)c2cc([N+](=O)[O-])cc([N+](=O)[O-])c2C)C3)c1 (some centres not stated)	i	i	i	i	i	44	59	i
COc1ccc(NC(=O)CN2C(=O)/C(=C3\SC(=S)N(CCC(=O)O)C3=O)c3ccccc32)cc1	i	i	i	nt	nt	53	71	i
Cc1ccc(-c2cc(-c3ccccc3)nc(Cl)n2)cc1	i	i	i	i	i	i	nt	nt
CCOc1ccc(N2C(=O)CC(Sc3n[nH]c(-c4ccccc4)n3)C2=O)cc1 (configuration not stated)	i	i	i	i	i	46	47	i
C=CCN1CCc2nc(N)sc2CC1	i	nt	i	i	i	nt	nt	nt
CSc1ccccc1NC(=O)Cn1nnc(-c2ccc(S(C)(=O)=O)cc2)n1	i	i	i	i	i	i	nt	nt
Cc1cccn2c(=O)c3cc(C(=O)NCc4ccco4)c(=N)n(CCOCCO)c3nc12	i	i	nt	nt	nt	58	i	nt
C=C(C)C(=O)Nc1cccc(C2=NOC3(C2)C[C@H](C(N)=O)N(C(=O)COc2ccc(Cl)cc2)C3)c1 (some centres not stated)	i	i	i	i	i	88	91	i
Cc1c(Cl)c(-c2n[nH]c(=S)n2CC(C)C)nn1C	i	i	i	i	i	i	nt	nt
Cc1ccsc1-c1n[nH]c(=S)n1CC(C)C	i	i	i	i	i	44	90	i
CC(C)Cn1c(/C=C/c2ccccc2)nc2ccccc21	i	i	nt	i	i	i	nt	nt
O=C(c1cccs1)N1CC[C@H]2[C@H](CCCN2Cc2ccc(F)cc2)C1	nt	nt	nt	i	i	nt	nt	nt
COc1ccc2oc(C(=O)OCC(=O)N(C)Cc3ccccc3)c(C)c2c1	i	i	nt	i	i	i	nt	nt
CC(C)N1Cc2nnn(Cc3ccc(F)cc3)c2-c2cc(F)ccc2S1(=O)=O	nt	nt	nt	i	i	nt	nt	nt
Cc1ccc(-n2c(SCC(=O)O)nc3sc4c(c3c2=O)CCCC4)cc1	i	i	i	i	i	i	nt	nt
COc1ccc(N=c2ssnc2Cl)cc1	83	i	i	nt	nt	70	79	i
COc1cc(/C=N/n2c(-c3ccccc3)n[nH]c2=S)cc(OC)c1O	i	i	i	i	i	48	64	i
CC(=NNC(=O)CSc1nnc(-c2ccc(C(C)(C)C)cc2)n1-c1ccccc1)c1cccc2ccccc12	nt	nt	nt	i	i	nt	nt	nt
SMILES	PfGluPho inh	A3A deaminase	Neddylation inh	GC-B act	NPR1 activator	APOBEC3G inh	A3G conf	UDG A3G counter
CCc1n[nH]c(=S)n1/N=C/c1ccc(N(CC)CC)cc1	i	i	i	i	i	47	48	i
Fc1cccc(Cl)c1/C=N/n1c(-c2cccnc2)n[nH]c1=S	i	i	i	i	i	46	76	i
S=c1[nH]nc(COc2ccccc2)n1/N=C/c1ccc(Cl)c(Cl)c1	i	i	i	i	i	i	nt	nt
FC(F)(F)c1ccc(/C=N/n2c(COc3ccccc3)n[nH]c2=S)cc1	i	i	i	i	i	i	nt	nt
C=CCn1c(CSc2ccccc2[N+](=O)[O-])n[nH]c1=S	i	i	i	i	i	46	68	i
Cc1ccccc1N1CCN(C(=O)COc2cc(=O)n(C)c3ccccc23)CC1	nt	nt	nt	i	i	nt	nt	nt
COc1cccc2c1C(=O)c1ccc3ccccc3c1C2=O	i	i	i	nt	nt	65	22	i
CCCCn1c(-c2nn(C)c(C)c2Cl)n[nH]c1=S	i	i	i	i	i	40	78	i
Cc1ccc(NC(=O)[C@@H]2CC(=O)O[C@@H]2c2ccccc2)cc1C	nt	nt	nt	i	i	nt	nt	nt
CN1CCc2c(sc3c2c(=O)n(-c2ccccc2)c2nnc(SCc4ccc(F)cc4)n32)C1	i	nt	i	i	i	nt	nt	nt
CC(C)(C)c1ccc(-c2nnc(SCC(=O)Nc3ccc(S(=O)(=O)Nc4nccs4)cc3)n2-c2ccc(Cl)cc2)cc1	nt	nt	nt	i	i	nt	nt	nt
COc1ccc(OC)c(N(CC(=O)Nc2ccc3c(c2)OCO3)S(=O)(=O)c2ccccc2)c1	i	i	i	i	i	i	nt	nt
Cc1ccc(C)c(Cn2cnc3c(cnn3C(C)(C)C)c2=O)c1	i	i	i	i	i	58	i	nt
S=c1[nH]nc(-c2cccnc2)n1/N=C/c1ccccc1	i	i	i	i	i	44	80	i
CCOc1ccc2oc(C(=O)OCC(=O)NCc3ccc(OC)cc3)c(C)c2c1	i	i	i	i	i	i	nt	nt
S=c1[nH]c2ccccc2n1Cc1ccccc1	i	i	i	i	i	50	54	i
O=C1CN(c2ccccc2)C(=S)N1C(=O)c1ccccc1	i	i	i	i	i	i	nt	nt
